From PubChem BioAssay (NCATS)
Inconclusive results are not listed. A call without a number means that no potency is given here. Values without a mark were called inactive. Active and inactive are the calls of the source. The call rests on the fitted dose curve; in most records, active means well fitted cell-killing curve with a large enough effect; inconclusive means small, poorly fitted or top-dose-only effect, or effect the other way; inactive means no such curve, though single readings can be large or run the other way.

Legend:
[1] = Viability qHTS for spleen associated tyrosine kinase inhibitor (SYKi) naive MV4-11 cells (AID 1963823); further: nearly all actives have a fitted effect of over 40% in size
Procedure, shortened: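 Luminescence from CellTiter-Glo, developed 10 min at room temperature, gave viability of MV4-11 cells never exposed to SYK inhibitor. Cells (500/well) had been incubated with compounds for 72 hr under standard culture conditions.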

[2] = Viability qHTS for spleen associated tyrosine kinase inhibitor (SYKi) drug resistant MV4-11 cells (AID 1963824); further: nearly all actives have a fitted effect of over 35% in size
Procedure, shortened: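 SYK-inhibitor-resistant MV4-11 AML cells were seeded at 500 per well onto compound and cultured 72 hours (37 °C, 5% CO2). CellTiter-Glo was then added, and after 10 min at room temperature, luminescence gave viability.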
Potency means the concentration at half of the fitted maximal effect.

CCN(CC)CCNc1ccc2ncn3c4ccc(O)cc4c(=O)c1c23
Potency [1]: 0.164 µM (active)
Potency [2]: 0.291 µM (active)

C=C1CC[C@H]2[C@@](C)(CCC(O)[C@@]2(C)CO)[C@@H]1/C=C/C(=C\C(=O)O)C(=O)O (stereo not given in full)
Potency [1]: inactive
Potency [2]: inactive

COc1cc(CO)cc(OC)c1O[C@@H]1O[C@H](CO)[C@@H](O)[C@H](O)[C@H]1O
Potency [1]: inactive
Potency [2]: inactive

C[C@@H]1O[C@@H](O[C@H]2[C@H](O)[C@@H](O)[C@H](OC[C@H]3O[C@@H](OC(=O)[C@]45CCC(C)(C)C[C@H]4C4=CCC6[C@@]7(C)C[C@H](O)[C@H](O[C@@H]8O[C@H](CO)[C@@H](O)[C@H](O)[C@H]8O)[C@@](C)(C(=O)O)C7CC[C@@]6(C)[C@]4(C)CC5)[C@H](O[C@@H]4O[C@H](CO)[C@@H](O)[C@H](O)[C@H]4O)[C@@H](O)[C@@H]3O)O[C@@H]2CO)[C@H](O)[C@H](O)[C@H]1O (stereo not given in full)
viability (% of control) [1]: 103% [at 9.25 µM]
viability, % of control [2]: 87% [at 9.25 µM]

COc1cc2c(cc1-c1c(C)noc1C)ncc1[nH]c(=O)n(C(C)c3ccccn3)c12 (stereo not given)
Potency [1]: 0.326 µM (active)
Potency [2]: 0.366 µM (active)

C[C@@H](Oc1cc(-n2cnc3ccc(OC4CCN(C)CC4)cc32)sc1C(N)=O)c1ccccc1C(F)(F)F
Potency [1]: 0.0184 µM (active)
Potency [2]: 0.0092 µM (active)

CC1=C(C(=O)O[C@@H]2O[C@H](COC3OCC(O)C(O)C3O)[C@@H](O)[C@H](O)[C@H]2O)C(C)(C)CCC1 (stereo not given in full)
Potency [1]: inactive
Potency [2]: inactive

COc1cc(O[C@@H]2O[C@H](CO[C@H]3OC[C@](O)(CO)[C@H]3O)[C@@H](O)[C@H](O)[C@H]2O)cc(OC)c1O
Potency [1]: inactive
Potency [2]: inactive

N#CC1C(=O)N=C(c2cc(Cl)ccc2O)C=C1c1cc(OCc2ccccc2)cc(OCc2ccccc2)c1 (stereo not given)
Potency [1]: inactive
Potency [2]: inactive

Nc1nc(Nc2ccc3c(c2)CCC(N2CCCC2)CC3)nn1-c1cc2c(nn1)-c1ccccc1CCC2 (stereo not given)
Potency [1]: 0.231 µM (active)
Potency [2]: 0.366 µM (active)

NC(=O)[C@H]1CCCCc2c1[nH]c1ccc(Cl)cc21
Potency [1]: inactive
Potency [2]: inactive

C=C1C(=O)O[C@H]2C[C@@H](C)[C@@H]3CCC(=O)[C@@]3(C)C[C@H]12
Potency [1]: 4.11 µM (active)
Potency [2]: 2.59 µM (active)

C=CC(C)(C)c1[nH]c2ccccc2c1C[C@@H]1NC(=O)[C@H](Cc2c[nH]c3ccccc23)NC1=O
Potency [1]: inactive
Potency [2]: 0.252 µM (active)

CC(=O)OCC(=O)O[C@@H]1[C@H]2[C@@H](OC(=O)c3ccccc3)[C@@H](C)C[C@]2(O)[C@H](OC(C)=O)C2(C)[C@H]3CC(C)(C)C(=O)[C@@H]3CC1(OC(C)=O)[C@@H]2OC(C)=O (stereo not given in full)
Potency [1]: inactive
Potency [2]: inactive

CCOC(=O)C1=C(N)Oc2ccc(Cl)cc2C1C(C#N)C(=O)OCC (stereo not given)
Potency [1]: inactive
Potency [2]: inactive

C[C@@H]1C[C@@H](O)[C@@]23CO[C@]2(CO)C[C@@H](O)CC3[C@@]12CC(c1ccoc1)OC2=O (stereo not given in full)
Potency [1]: inactive
Potency [2]: inactive

COC(=O)C1=CO[C@@H](O[C@@H]2O[C@H](CO[C@@H]3O[C@H](COC(=O)/C=C/c4ccc(O)cc4)[C@@H](O)[C@H](O)[C@H]3O)[C@@H](O)[C@H](O)[C@H]2O)[C@@H]2C(CO)=CC[C@H]12
Potency [1]: inactive
Potency [2]: inactive

C=C(C)C1CC2(CO)C(=CC1=O)CCC(O)C2C (stereo not given)
Potency [1]: inactive
Potency [2]: inactive

C=C(C)C(=O)OC1[C@@H]2C(=C)C(=O)O[C@@H]2C[C@@H](C)[C@@H]2C=CC(=O)[C@@]12C (stereo not given in full)
Potency [1]: 2.27 µM (active)
Potency [2]: 2.86 µM (active)

Cc1c(C(=O)O)c(O)cc2c1C(=O)c1c(O)c([C@@H]3O[C@H](CO)[C@@H](O)[C@H](O)[C@H]3O)c(O)c(O)c1C2=O
Potency [1]: inactive
Potency [2]: inactive

COc1cc(C(C)=O)ccc1O[C@@H]1O[C@H](CO[C@@H]2O[C@@H](C)[C@H](O)[C@@H](O)[C@H]2O)[C@@H](O)[C@H](O)[C@H]1O
Potency [1]: inactive
Potency [2]: inactive

CNc1cccc(CCOc2ccc3c(c2)CN(CC(F)(F)F)C(=O)[C@H](CC(=O)O)C3)n1
Potency [1]: inactive
Potency [2]: inactive

CC1=C(CCC(C)O[C@@H]2O[C@H](CO)[C@@H](O)[C@H](O)[C@H]2O)C(C)(C)CCC1=O (stereo not given in full)
Potency [1]: inactive
Potency [2]: inactive

COc1cc2c(NC3CCN(C(C)C)CC3)nc(N3CCC(F)(F)CC3)nc2cc1OCCCN1CCCC1
Potency [1]: 5.17 µM (active)
Potency [2]: 2.91 µM (active)

C=C1C(=O)OC2/C=C(\CO)CC/C=C(\C=O)C(O)C(OC(=O)C(C)CC)C12 (stereo not given)
Potency [1]: 2.02 µM (active)
Potency [2]: 2.86 µM (active)

CC(C)(Cc1nc(-c2ccc(O)cn2)no1)C(=O)NC1=C(C(=O)O)CCCC1
Potency [1]: inactive
Potency [2]: inactive

OCc1ccc(O[C@@H]2O[C@H](CO)[C@@H](O)[C@H](O)[C@H]2O)cc1
Potency [1]: inactive
Potency [2]: inactive

C=C1[C@H](OC(C)=O)[C@H]2[C@@H](OC(=O)c3ccccc3)[C@@H](C)C[C@]2(O)[C@@H](OC(C)=O)[C@H](C)/C=C/C(C)(C)C(=O)[C@H](OC(C)=O)[C@H]1OC(C)=O
Potency [1]: inactive
Potency [2]: inactive

CC(=O)C1=CCC2C3CCC4CC(O[C@@H]5O[C@H](CO)[C@@H](O[C@@H]6O[C@@H](C)[C@H](O)[C@@H](O)[C@H]6O)[C@H](O)[C@H]5O[C@@H]5O[C@H](CO)[C@@H](O)[C@H](O)[C@H]5O)CCC4(C)C3CCC12C (stereo not given in full)
Potency [1]: inactive
Potency [2]: inactive

OC[C@@]1(O)CO[C@H](OC[C@H]2O[C@@H](OCCc3ccccc3)[C@H](O)[C@@H](O)[C@@H]2O)[C@@H]1O
Potency [1]: inactive
Potency [2]: inactive

C=C1C(=O)O[C@H]2/C=C(/C)[C@@H](OC(C)=O)C/C=C(\C)C[C@@H](OC(=O)/C(=C/C)COC(=O)/C(=C/C)CO)[C@@H]12
Potency [1]: 1.78 µM (active)
Potency [2]: 1.59 µM (active)

C[C@@H]1CC[C@]2(C(=O)OC3OC(CO)C(O)C(O)C3O)CC[C@]3(C)C(=CCC4[C@@]5(C)CC[C@H](O)[C@](C)(C(=O)O)C5CC[C@]43C)C2[C@]1(C)O (stereo not given in full)
Potency [1]: inactive
Potency [2]: inactive

NC(=O)C(O[C@@H]1O[C@H](CO[C@@H]2O[C@H](CO)[C@@H](O)[C@H](O)[C@H]2O)[C@@H](O)[C@H](O)[C@H]1O)c1ccccc1 (stereo not given in full)
Potency [1]: inactive
Potency [2]: inactive

CCCC(=O)O[C@]1(C(=O)CCl)[C@@H](C)C[C@H]2[C@@H]3CCC4=CC(=O)C=C[C@]4(C)[C@@]3(F)C(=O)C[C@@]21C
Potency [1]: 11.9 µM (active)
Potency [2]: 13.3 µM (active)

CCC(C)C1NC(=O)C2CCCN2C(=O)C(NC(C)=O)C(C)OC(=O)C(Cc2ccc(OC)cc2)N(C)C(=O)C2CCCN2C(=O)C(C(C)C)NC1=O (stereo not given)
Potency [1]: inactive
Potency [2]: inactive

CC(C)=CCc1cc(C(O)C2NC(=O)CNC(=O)C(Cc3c[nH]c4ccccc34)NC(=O)C3CCCN3C(=O)CNC(=O)C(C(C)C)NC(=O)CNC2=O)ccc1O (stereo not given)
viability (% of control) [1]: 78.4% [at 9.25 µM]
viability, % of control [2]: 92.7% [at 9.25 µM]

C/C=C/C=C/C=C/C(=O)N(C)C(C(=O)NC(C)C(=O)N1CCCC1C(N)=O)C(C)C (stereo not given)
Potency [1]: inactive
Potency [2]: inactive

COc1cc2c(cc1OC)/C(=C/c1ccc(O)cc1)C(=O)N2
Potency [1]: 8.2 µM (active)
Potency [2]: 18.4 µM (active)

Cc1cc(O)cc(O[C@@H]2O[C@H](CO)[C@@H](O)[C@H](O)[C@H]2O)c1
Potency [1]: inactive
Potency [2]: inactive

C[C@H]1CC(=O)Nc2cccc(-c3cnn(C(C)(C)C)c3)c2N1
Potency [1]: inactive
Potency [2]: inactive

COC1=CC(=O)O/C1=C(/OC)[C@@H]1O[C@H]1c1ccccc1
Potency [1]: 23.1 µM (active)
Potency [2]: 10.3 µM (active)

COc1cc(C)c(C(=O)NC2C(C)OC(OC3CCC(C)C4C3C=C(C)C3/C(C)=C\CC/C(C)=C/C5(C)C=C(C(=O)O)C(C)CC56OC(=O)/C(=C(\O)C34C)C6=O)C(O)C2(C)O)c(O)c1 (stereo not given)
viability (% of control) [1]: 82.6% [at 9.25 µM]
viability, % of control [2]: 77% [at 9.25 µM]

CC1=CC(=O)OC(C)(CC(C)(O)C(=O)O)C1 (stereo not given)
Potency [1]: inactive
Potency [2]: inactive

CC(C)=CCc1cc(O[C@@H]2O[C@H](CO[C@@H]3OC[C@](O)(CO)[C@H]3O)[C@@H](O)[C@H](O)[C@H]2O)ccc1O
Potency [1]: inactive
Potency [2]: inactive

Nc1nonc1-c1nc2cnccc2n1C1CC1
Potency [1]: 2.06 µM (active)
Potency [2]: 2.31 µM (active)

Cn1nnc(-c2ccc(-c3ccc(N4C[C@H](COP(=O)(O)O)OC4=O)cc3F)cn2)n1
Potency [1]: inactive
Potency [2]: inactive

CCOC(=O)c1cnc2ccc(-c3cncc(NS(=O)(=O)c4ccccc4)c3)cn12
Potency [1]: 0.326 µM (active)
Potency [2]: 0.231 µM (active)

COC(=O)C1=COC(OC2OC(CO)C(O)C(O)C2O)C2C(COC(=O)/C=C/c3ccc(O)c(O)c3)C(O)C(O)C12 (stereo not given)
Potency [1]: inactive
Potency [2]: inactive

COc1cc(C(=O)OC[C@H]2O[C@@H](OC(C)(C)C(=O)O)[C@H](O)[C@@H](O)[C@@H]2O)cc(OC)c1O
Potency [1]: inactive
Potency [2]: inactive

CC(=O)O[C@H]1[C@H](OC(=O)C(C)C)[C@]2(C)OC3(CC[C@]2(C)[C@H]2CCC[C@]4(CO4)[C@]12C)COC(=O)C3 (stereo not given in full)
Potency [1]: inactive
Potency [2]: inactive

CCn1c(-c2nonc2N)nc2c(C#CC(C)(C)O)ncc(OCC3CCCNC3)c21 (stereo not given)
Potency [1]: 13 µM (active)
Potency [2]: 8.2 µM (active)

O=C(/C=C/c1ccc(O)c(O)c1)O[C@H]1[C@H](OC2CCCCC2O)O[C@H](CO)[C@@H](O)[C@@H]1O (stereo not given in full)
Potency [1]: inactive
Potency [2]: inactive

Cc1cc(N2CCCCC2)nc2ccccc12
Potency [1]: inactive
Potency [2]: inactive

O=C(Nc1ccc2[nH]ncc2c1)C1CCC1
Potency [1]: inactive
Potency [2]: inactive

C[C@@H]1O[C@@H](O[C@@H]2[C@@H](O)[C@H](O[C@H]3[C@H](O[C@H]4CC[C@@]5(C)C(CC[C@]6(C)C5CC=C5[C@@H]7CC(C)(C)CC[C@]7(C(=O)O[C@@H]7O[C@H](CO)[C@@H](O)[C@H](O)[C@H]7O)CC[C@]56C)C4(C)C)O[C@H](C(=O)O)[C@@H](O)[C@@H]3O)OC[C@H]2O)[C@H](O)[C@H](O)[C@H]1O (stereo not given in full)
viability (% of control) [1]: 62.1% [at 9.25 µM]
viability, % of control [2]: 87.3% [at 9.25 µM]
